Measured values from PubChem BioAssay AID504332 (National Center for Advancing Translational Sciences (NCATS), 2011).
In all, about 350,000 compounds went through this assay and about 31,000 (8.9%) were called active. About 15% were inconclusive and are not listed. The full list was thinned out, with actives kept by preference. A number with no mark means an inactive call. The call rests on the fitted dose curve; in most records, active means well fitted inhibition curve with a large enough effect; inconclusive means small, poorly fitted or top-dose-only effect; inactive means no such curve, though single readings can be large or run the other way.

Each molecule was assayed against Histone-lysine N-methyltransferase EHMT2 (Homo sapiens) (UniProt Q96KQ7) (assay: qHTS Assay for Inhibitors of Histone Lysine Methyltransferase G9a). Conditions: G9a H3K9 monomethylation, AlphaScreen, 2 h; series mostly up to 59 µM; activity, negative = inhibition: at the top concentration.
Sequence of Histone-lysine N-methyltransferase EHMT2 (Homo sapiens) (Q96KQ7 913-1193 limits assumed): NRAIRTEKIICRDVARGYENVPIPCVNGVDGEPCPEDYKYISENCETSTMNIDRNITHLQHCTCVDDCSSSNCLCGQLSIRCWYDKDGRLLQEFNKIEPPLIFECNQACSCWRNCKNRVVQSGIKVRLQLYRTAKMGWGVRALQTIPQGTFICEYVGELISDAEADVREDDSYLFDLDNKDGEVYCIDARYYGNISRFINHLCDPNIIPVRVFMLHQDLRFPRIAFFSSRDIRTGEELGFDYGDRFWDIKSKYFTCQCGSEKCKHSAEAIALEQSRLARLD
Outline: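 G9a (20 nM) was preincubated 15 min with compound, then reacted 2 h at room temperature with 500 nM biotin-H3K9 peptide and 20 µM SAM. Monomethyl-H3K9 detected by AlphaScreen using anti-H3K9me1 antibody.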
Further: nearly all actives have a fitted effect of over 75% in size.
On the % scale 0 is the no-effect control and ±100 the full control effect; potency means the concentration at half of the fitted maximal effect.

Row | SMILES | activity, negative = inhibition | Potency
1 | CCOc1ccc(Nc2ncnc3scc(-c4ccc(OC)cc4)c23)cc1 | 2.22% [at 12.7 µM] | 
2 | COc1ccc(S(=O)(=O)c2c(Nc3ccc(C)cc3)sc(C(=O)c3ccc(C)cc3)c2N)cc1 | 9.77% | 
3 | CCOc1ncccc1C(=O)OCC(=O)Nc1cccc(S(=O)(=O)N2CCCCCC2)c1 | -1.01% [at 2.33 µM] | 
4 | CCOC(=O)c1c(-c2ccc(OC)cc2)oc2ccc(OCc3ccc(C(=O)OC)cc3)cc12 | 58.2% | 
5 | COc1ccccc1N1CCN(CC(=O)Nc2ccnn2C2CCCC2)CC1 | 10.3% [at 2.33 µM] | 
6 | CC(=O)c1ccc(NC(=O)c2ccc(-n3cncn3)c([N+](=O)[O-])c2)cc1 | 15% [at 102 µM] | 
7 | Cc1ccc(-c2nn(-c3ccccc3)cc2C(=O)NC2CCC(O)CC2)cc1 (stereo not drawn) | 9.53% [at 2.33 µM] | 
8 | COc1ccccc1Nc1c2c(nc3ccc(NC(=O)/C=C/c4cc(OC)c(OC)c(OC)c4)cc13)CCCC2 |  | 14.1 µM (active)
9 | Cc1sc2nc(CSCC(=O)NC3CCCCC3)[nH]c(=O)c2c1C | -8.21% [at 0.501 µM] | 
10 | CCN1C(=O)/C(=c2\s/c(=C3\Sc4ccccc4N3C)c(=O)n2C)N(C)C1=S | -35.3% [at 102 µM] | 
11 | O=C(O)c1ccccc1CSc1nc2ccccc2s1 |  | 10 µM (active)
12 | CCCN(C(=O)Cn1ncc2c([nH]c3ccc(C)cc32)c1=O)c1ccccc1C | -4.99% | 
13 | COc1ccc(-c2nc3nc(C)cc(C)n3c2Nc2c(C)cccc2C)cc1 | -32.3% | 
14 | CCCC(=O)C1CCN(Cc2ccccc2)CC1 | -1.84% [at 102 µM] | 
15 | Cc1ccc(NC(=O)CSc2nnc3[nH]c(=O)cc(C)n23)cc1Cl | -15.6% | 
16 | CCCS(=O)(=O)Nc1c(C(=O)O)[nH]c2ccccc12 |  | 39.8 µM (active)
17 | S=c1[nH]nc(/C=C/c2ccccc2)o1 |  | 22.4 µM (active)
18 | CCn1c(CN2CCC(C)CC2)nc2cc(NC(=O)c3ccccc3[N+](=O)[O-])ccc21 | -21.2% | 
19 | O=C(CCNC(=O)c1ccc(Br)cc1)NCC(c1ccco1)N1CCCCC1 (stereo not drawn) | 19.9% [at 12.7 µM] | 
20 | Cc1ccc(-c2csc(NC(=O)Cn3[nH]c(=O)c4ccccc4c3=O)n2)cc1 | -22.3% [at 102 µM] | 
21 | CCCn1c(C)cc(-c2csc(NC(=O)CCc3nc4ccccc4c(=O)[nH]3)n2)c1C |  | 25.1 µM (active)
22 | CCn1c(SCC(=O)Nc2nc(C)cs2)nnc1C(C)NC(=O)c1ccccc1 (stereo not drawn) | 15.6% | 
23 | CC(=O)Nc1ccc(S(=O)(=O)N2CCN(c3ccccc3)CC2)cc1 | 1.17% | 
24 | COc1ccc(NC(=O)CN(C)C(=O)c2ccc(COc3ccccc3)o2)cc1 | 8.51% [at 102 µM] | 

Row | SMILES | activity, negative = inhibition | Potency
25 | CC[C@H](C)C(=O)N[C@H]1CCCN1C(=O)/C=C/c1ccccc1 | 11.1% [at 2.33 µM] | 
26 | CCN(CC(=O)Nc1ccc(OC)cc1)C(=O)CSCc1ccc(C)cc1 | -8.18% [at 12.7 µM] | 
27 | CCOCCCNC(=O)c1c(NC(=O)Cc2coc3ccc(C)cc23)sc2c1CCC2 | -21.4% | 
28 | O=C(CSC(=S)N1CCOCC1)c1ccccc1 |  | 7.08 µM (active)
29 | CC(/C=C/c1ccco1)=N/NC(=O)C1COc2ccccc2O1 (stereo not drawn) |  | 56.2 µM (active)
30 | COc1cccc(C2=CC(=O)C[C@H](c3ccc(OC)c(OC)c3)C2)c1 | -2.09% [at 2.33 µM] | 
31 | Cc1ccc(C2=N/C(=C\c3ccc(OS(=O)(=O)c4ccc(C)cc4)cc3)C(=O)O2)cc1 | 19.5% | 
32 | Cc1c(NC(=O)Cc2ccccc2)cccc1-c1nc2cccnc2s1 | -27.2% | 
33 | CCOC(=O)c1c(NC(=O)CSc2nnc(C)c(=O)[nH]2)sc2c1CCC2 | -30.7% | 
34 | CN(C)C1=NC[C@H](Cc2ccccc2)N1CCc1ccc(F)cc1 | 16.6% [at 2.33 µM] | 
35 | COc1ccc(OCC(=O)N2CCN(C(=O)COc3ccccc3)CC2)cc1 | 21% | 
36 | Cc1ccc(OCCC(=O)Nc2ccc(S(=O)(=O)Nc3nccs3)cc2)cc1 | 15% [at 12.7 µM] | 
37 | COc1ccc(CCNc2nc3c(-c4cccc(F)c4)nnn3c3ccccc23)cc1OC | -26.3% | 
38 | O=C(CSc1nnc(-c2ccccc2F)o1)Nc1cccc(C(F)(F)F)c1 | -0.739% | 
39 | COc1cccc(CN2CCc3nc(SCC(=O)Nc4ccccc4)[nH]c(=O)c3C2)c1 | -10.1% | 
40 | Cc1ccc(NNC(=O)C2CCC2)cc1C |  | 11.2 µM (active)
41 | CCc1ccc(S(=O)(=O)NCC(O)COc2ccc(OC)cc2)cc1 (stereo not drawn) | -5.83% [at 102 µM] | 
42 | CC(OC(=O)c1ccc(-n2cnnn2)cc1)C(=O)NCc1ccccc1 (stereo not drawn) | -1.43% [at 102 µM] | 
43 | CCS(=O)(=O)N1CCc2cc(C(=O)NCc3ccc(OC)cc3)ccc21 | -45% | 
44 | O=C(O)c1ccc(Cn2c(=S)[nH]c3cc(Cl)ccc3c2=O)cc1 |  | 39.8 µM (active)
45 | S=c1[nH]nc(Nc2ccccc2)s1 |  | 1.12 µM (active)
46 | CC(Sc1nnc(C2CC2)n1C1CC1)C(=O)Nc1ccc(C(N)=O)cc1 (stereo not drawn) | -5.65% [at 2.33 µM] | 
47 | Cc1ccc(N2CC(C(=O)N3CCC4(CC3)CC(=O)c3ccccc3O4)CC2=O)cc1C (stereo not drawn) | 6.18% [at 0.501 µM] | 
48 | CCOC(=O)c1c(NC(=O)c2ccc(S(=O)(=O)N3CCCC(C)C3)cc2)sc2c1CCN(C(C)C)C2 (stereo not drawn) | 8.5% | 
